# Experimental data from PMC5540273 (PLoS ONE, 2017).
# Tests used:
# Conditions in all cases: concentration: 1 μM,replicates: in singlicate; n = 1
# EPHA7 = test system: EPHA7
# EPHA8 = test system: EPHA8
# EPHB1 = test system: EPHB1
# EPHB2 = test system: EPHB2
# EPHB3 = test system: EPHB3
# EPHB4 = test system: EPHB4
# EPHB6 = test system: EPHB6
# ERBB2 = test system: ERBB2
# ERBB3 = test system: ERBB3
# ERBB4 = test system: ERBB4
# ERK1 = test system: T1, ERK1
# T1 construct: gene MAPK3
# ERK2 = test system: T2, ERK2
# T2 construct: gene MAPK1
# ERK3 = test system: T3, ERK3
# T3 construct: gene MAPK6
# ERK4 = test system: T4, ERK4
# T4 construct: gene MAPK4
# ERK5 = test system: T5, ERK5
# T5 construct: gene MAPK7
# ERK8 = test system: T6, ERK8
# T6 construct: gene MAPK15
# ERN1 = test system: ERN1
# FAK = test system: T7, FAK
# T7 construct: gene PTK2
# FER = test system: FER
# FES = test system: FES
# 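Further: KINOMEscan kinase panel screen.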
Structure (SMILES),%Inh (EPHA7) [%],%Inh (EPHA8) [%],%Inh (EPHB1) [%],%Inh (EPHB2) [%],%Inh (EPHB3) [%],%Inh (EPHB4) [%],%Inh (EPHB6) [%],%Inh (ERBB2) [%],%Inh (ERBB3) [%],%Inh (ERBB4) [%],%Inh (ERK1) [%],%Inh (ERK2) [%],%Inh (ERK3) [%],%Inh (ERK4) [%],%Inh (ERK5) [%],%Inh (ERK8) [%],%Inh (ERN1) [%],%Inh (FAK) [%],%Inh (FER) [%],%Inh (FES) [%]
COc1cccc(CNC(=O)NC2CCN(c3ccnc(Nc4cc(OC)c(OC)c(OC)c4)n3)C2)c1 (stereo not shown) [GSK1379765],6,13,13,0,20,8,92.6,17,28,38,0,0,33,0,0,0,3,0,26,0
O=C(Nc1ccccc1)c1cccc(Oc2ccc3nccn3n2)c1,0,1,13,8,0,3,64,0,39,0,0,0,0,77,0,0,22,0,2,6
O=C(NCC1CC1)c1ccc(-c2cc(C(=O)NC3CC3)ccc2F)cc1 [GW810445],0,3,4,0,0,0,0,11,0,33,0,0,0,0,1,0,0,3,0,0
CN1CCN(CCCNc2nccc(-c3c(-c4ccc(F)cc4)nn4cc(C(N)=O)ccc34)n2)CC1 [GW622475],8,26,35,26,0,20,44,24,0,63,0,2,5,36,0,0,35,0,26,0
Nc1nccc(-c2ccc3c(N)n[nH]c3c2)n1 [GSK1034945],6,13,30,19,16,6,2,6,0,25,0,0,0,8,0,49,0,0,0,0
C[C@@H](Oc1cc(-n2cnc3cc(-c4ccncc4)ccc32)sc1C(N)=O)c1ccccc1Cl [GSK479719],8,15,9,0,18,12,0,0,0,0,0,0,0,0,0,85,16,0,13,18
FC(F)(F)c1cc(Br)cc(Nc2nccc(-c3cnn4ncccc34)n2)c1 [GW810578],0,0,0,9,17,0,48,0,1,0,0,25,16,0,0,99.5,59,18,0,0
CS(=O)(=O)c1cccc(CNc2nc(Nc3ccc4c(c3)[C@@H]3C[C@@H]4CNC3=O)ncc2C(F)(F)F)c1,63,0,40,19,5,16,72,15,0,20,24,44,0,0,7,99.6,17,100,93.4,85
